From PubChem BioAssay (EPA / NIEHS)
Values joined by “and” are separate entries in the source; they are usually repeats but may differ in a detail not shown here. Identical values can stand only once. More than one record can exist for a structure, and the calls need not agree. Active and inactive are the calls of the source. Rule for the calls: active = hit-call score of the fitted dose curve at least 0.9, where 1 is the maximum; inactive = score below 0.9.

How the values were obtained:
[1] = ATG_DR4_LXR_CIS: Attagene CIS-FACTORIAL HepG2 Assay for human Liver X Receptor (LXR), DR4 submotif (AID 2282929); conditions: HepG2 Attagene DR4 cis-reporter, mRNA transcription; AC50: actives raise or lower the signal unless noted; outcome: actives raise or lower the signal unless noted
Method in brief: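 Cells were transfected with multiple reporter transcription units, exposed to chemicals for 24 hours, then lysed for RNA. Reporter mRNA induction was measured by RT-PCR with capillary electrophoresis detection and fitted in both directions relative to DMSO.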

[2] = biological target: Aryl hydrocarbon receptor (Homo sapiens) (UniProt P35869); test: ATG_Ahr_CIS: Attagene CIS-FACTORIAL HepG2 Assay for human Aryl Hydrocarbon Receptor (Ahr) (AID 2282930); conditions: HepG2 AhR cis-factorial reporter transcription; actives raise or lower the signal
Method in brief: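 HepG2 cells transiently transfected with cis-element-driven multiplexed reporter units; endogenous AhR activity read as reporter mRNA 24 h after dosing, via RT-PCR, 6-FAM labelling, HpaI digestion and capillary electrophoresis. Bidirectional fit relative to DMSO.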

[3] = ATG_AP_1_CIS: Attagene CIS-FACTORIAL HepG2 Assay for human Activator Protein 1 (AP-1) (AID 2282931); conditions: HepG2 Attagene cis-factorial AP-1 reporter mRNA; actives raise or lower the signal
Method in brief: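 Endogenous transcription-factor activity in human HepG2 liver cells is read through a cis-promoter reporter transcript, sampled 24 h after dosing. Detection uses RT-PCR with capillary electrophoresis; values come from bidirectional fitting relative to DMSO.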

[4] = ATG_AP_2_CIS: Attagene CIS-FACTORIAL HepG2 Assay for human Activator Protein 2 (AP-2) (AID 2282932); conditions: HepG2 AP-2 cis-reporter, Attagene transcription factor profiling; AC50: actives raise or lower the signal unless noted; outcome: actives raise or lower the signal unless noted
Method in brief: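 Read-out: fluorescent reporter mRNA via RT-PCR and capillary electrophoresis, 24 h post-dose in transiently transfected HepG2. Endogenous factors drive cis-promoter reporters; gain or loss of signal fitted bidirectionally against DMSO.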

[5] = ATG_BRE_CIS: Attagene CIS-FACTORIAL HepG2 Assay for human Bone Morphogenetic Protein (BMP) Response Element (BRE) (AID 2282933); conditions: HepG2 BMP response element reporter, Attagene transcription factor profiling; actives raise or lower the signal
Method in brief: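 Fluorescence-labelled reporter cDNA fragments, separated by capillary electrophoresis, gave the signal for this component of a 52-readout multiplex. HepG2 cells were transfected, exposed to chemicals for 24 h, and compared with DMSO using bidirectional fitting.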

[6] = biological target: Retinoic acid receptor alpha (Homo sapiens) (UniProt P10276); test: ATG_DR5_RAR_CIS: Attagene CIS-FACTORIAL HepG2 Assay for human Retinoic Acid Receptor Alpha (RARE), DR5 submotif (AID 2282934); conditions: HepG2 Attagene cis-factorial RARE DR5 reporter, mRNA; actives raise or lower the signal
Method in brief: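 HepG2 cells transiently transfected with multiplexed reporter units; DR5 cis-element drives reporter through endogenous transcription factors. After 24 h dosing, reporter mRNA quantified by RT-PCR, fluorescent labeling, HpaI digestion and capillary electrophoresis; bidirectional fitting versus DMSO.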

[7] = biological target: Transcription factor E2F1 (Homo sapiens) (UniProt Q01094); test: ATG_E2F_CIS: Attagene CIS-FACTORIAL HepG2 Assay for human E2F Transcription Factor 1 (AID 2282935); conditions: HepG2 Attagene cis-reporter, E2F reporter RNA transcripts; actives raise or lower the signal
Method in brief: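 Transient MRTU transfection of HepG2; 24 h compound exposure; RNA → oligo(dT) RT → PCR → FAM label → HpaI cut → CE fluorescence. Gain/loss of signal fit against DMSO.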

[8] = ATG_E_Box_CIS: Attagene CIS-FACTORIAL HepG2 Assay for human Enhancer Box (E-box) (AID 2282936); conditions: HepG2 E-box cis-reporter transcription, actives raise or lower the signal
Method in brief: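 Transiently transfected HepG2, endogenous TF-driven reporters, 24 h dosing. Readout: RT-PCR plus capillary electrophoresis of fluorescent reporter fragments. Gain or loss of signal fitted bidirectionally against DMSO baseline.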

[9] = ATG_M_61_CIS: Attagene CIS-FACTORIAL HepG2 Assay for M61 Transcription Factor (Internal Marker) (AID 2282937); conditions: HepG2 Attagene CIS-FACTORIAL M61 internal marker reporter; actives raise or lower the signal
Method in brief: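 Cells were transfected with reporter units under cis-regulatory promoters, treated with chemicals for 24 h, then lysed for RNA. Reporter transcripts were quantified by RT-PCR and capillary electrophoresis, and activity was fitted bidirectionally against DMSO.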

[10] = ATG_EGR_CIS: Attagene CIS-FACTORIAL HepG2 Assay for human Early Growth Response 1 (EGR1) (AID 2282938); conditions: HepG2 Attagene CIS-FACTORIAL EGR reporter mRNA; actives raise or lower the signal
Method in brief: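 Endogenous TF activity in HepG2 liver cells was gauged through cis-promoter reporter constructs transiently transfected. After 24 h dosing, reporter mRNA was quantified by RT-PCR and capillary electrophoresis, and curves fitted in both directions versus DMSO.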

[11] = ATG_M_19_CIS: Attagene CIS-FACTORIAL HepG2 Assay for M19 Transcription Factor (Internal Marker) (AID 2282939); conditions: HepG2 Attagene CIS-FACTORIAL M19 internal marker reporter; actives raise or lower the signal
Method in brief: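 HepG2, MRTU transient transfection, 24 h dosing. Total RNA → RT-PCR → 6-FAM primer extension → HpaI digest → CE fluorescence. Bidirectional curve fit, DMSO negative control.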

[12] = ATG_ERE_CIS: Attagene CIS-FACTORIAL HepG2 Assay for Estrogen Response Element (ERE) (AID 2282940); conditions: HepG2 ERE cis-reporter, Attagene RNA transcript; actives raise or lower the signal
Method in brief: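 After a 24 h chemical treatment, RNA from reporter-transfected HepG2 cells is reverse-transcribed, PCR-amplified and fluorescently labelled. Fragments separated by capillary electrophoresis give reporter signal; DMSO serves as negative control.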

[13] = ATG_Ets_CIS: Attagene CIS-FACTORIAL HepG2 Assay for human Erythroblast Transformation Specific (ETS) (AID 2282941); conditions: HepG2 ETS cis-reporter transcription; AC50: actives raise or lower the signal unless noted; outcome: actives raise or lower the signal unless noted
Method in brief: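 RT-PCR/capillary electrophoresis fluorescence read-out of reporter mRNA; HepG2 transient multi-reporter transfection; 24 h compound exposure; gain or loss of signal fitted bidirectionally relative to DMSO.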

[14] = biological target: Hepatocyte nuclear factor 3-beta (Homo sapiens) (UniProt Q9Y261); test: ATG_FoxA2_CIS: Attagene CIS-FACTORIAL HepG2 Assay for human Forkhead box A2 (FOXA2) (AID 2282942); conditions: HepG2 cis-reporter transcription factor activity, 24 h; actives raise or lower the signal
Method in brief: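 Endogenous transcription factor activity was read in HepG2 cells carrying transiently transfected cis-promoter reporter units. After 24 h dosing, reporter mRNA was quantified by RT-PCR and capillary electrophoresis, and values fitted bidirectionally versus DMSO.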

[15] = ATG_FoxO_CIS: Attagene CIS-FACTORIAL HepG2 Assay for human Forkhead box O (FoxO) (AID 2282943); conditions: HepG2 Attagene cis-reporter, FoxO element, mRNA; actives raise or lower the signal
Method in brief: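 HepG2 cells transiently transfected with cis-element-driven reporter units report endogenous FoxO activity. After 24 h chemical exposure, reporter mRNA quantified by RT-PCR, fluorescent labeling, HpaI digestion and capillary electrophoresis; bidirectional fit versus DMSO.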

[16] = ATG_GATA_CIS: Attagene CIS-FACTORIAL HepG2 Assay for human GATA Binding Protein (AID 2282944); conditions: HepG2 GATA cis-element reporter, Attagene multiplex mRNA; actives raise or lower the signal
Method in brief: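 Cells: HepG2, transiently transfected with cis-regulated reporter transcription units. Exposure: 24 h. Detection: RT-PCR plus capillary electrophoresis of FAM-labeled fragments. Analysis: bidirectional, DMSO as baseline.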

[17] = ATG_GLI_CIS: Attagene CIS-FACTORIAL HepG2 Assay for human Zinc Finger Protein GLI1 (AID 2282945); conditions: HepG2, Attagene cis-factorial reporter mRNA, GLI element; actives raise or lower the signal
Method in brief: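 Transiently transfected HepG2 cells report endogenous transcription factor activity via cis-element-driven reporter units. After 24 h compound exposure, reporter mRNA was measured by RT-PCR with capillary electrophoresis; bidirectional fitting against DMSO baseline.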

[18] = biological target: Bile acid receptor (Homo sapiens) (UniProt Q96RI1); test: ATG_IR1_CIS: Attagene CIS-FACTORIAL HepG2 Assay for human Nuclear Receptor Subfamily 1 Group H Member 4 (NR1H4), IR1 submotif (AID 2282946); conditions: IR1 reporter transcription, actives raise or lower the signal
Method in brief: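 Fluorescence of capillary-separated, HpaI-digested RT-PCR reporter products gave IR1-element mRNA induction in HepG2 cells 24 h after dosing. Endogenous transcription factors drove the cis-regulated reporters; activity was fitted bidirectionally against DMSO.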

[19] = ATG_GRE_CIS: Attagene CIS-FACTORIAL HepG2 Assay for human Glucocorticoid Response Elements (GRE) (AID 2282947); conditions: HepG2 GRE cis-reporter, Attagene multiplex mRNA; AC50: actives raise or lower the signal unless noted; outcome: actives raise or lower the signal unless noted
Method in brief: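 Read-out: fluorescent reporter-transcript fragments separated by capillary electrophoresis after RT-PCR. Transiently transfected HepG2 cells carrying cis-element-driven reporter units were dosed for 24 h; gain or loss of signal fitted against DMSO control.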

[20] = ATG_ISRE_CIS: Attagene CIS-FACTORIAL HepG2 Assay for human Interferon Regulatory Factor 1 (IRF1) binding to an Interferon-Stimulated Response Element (ISRE) (AID 2282948); conditions: HepG2 ISRE cis-reporter (Attagene), mRNA transcription readout; actives raise or lower the signal
Method in brief: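 Read-out: fluorescent RT-PCR products resolved by capillary electrophoresis, reporting endogenous transcription factor activity via ISRE-driven reporter mRNA in transfected HepG2 cells dosed for 24 h; gain or loss fitted relative to DMSO.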

Measured: AC50

Aryl hydrocarbon receptor (Homo sapiens), sequence (P35869 whole entry, looked up): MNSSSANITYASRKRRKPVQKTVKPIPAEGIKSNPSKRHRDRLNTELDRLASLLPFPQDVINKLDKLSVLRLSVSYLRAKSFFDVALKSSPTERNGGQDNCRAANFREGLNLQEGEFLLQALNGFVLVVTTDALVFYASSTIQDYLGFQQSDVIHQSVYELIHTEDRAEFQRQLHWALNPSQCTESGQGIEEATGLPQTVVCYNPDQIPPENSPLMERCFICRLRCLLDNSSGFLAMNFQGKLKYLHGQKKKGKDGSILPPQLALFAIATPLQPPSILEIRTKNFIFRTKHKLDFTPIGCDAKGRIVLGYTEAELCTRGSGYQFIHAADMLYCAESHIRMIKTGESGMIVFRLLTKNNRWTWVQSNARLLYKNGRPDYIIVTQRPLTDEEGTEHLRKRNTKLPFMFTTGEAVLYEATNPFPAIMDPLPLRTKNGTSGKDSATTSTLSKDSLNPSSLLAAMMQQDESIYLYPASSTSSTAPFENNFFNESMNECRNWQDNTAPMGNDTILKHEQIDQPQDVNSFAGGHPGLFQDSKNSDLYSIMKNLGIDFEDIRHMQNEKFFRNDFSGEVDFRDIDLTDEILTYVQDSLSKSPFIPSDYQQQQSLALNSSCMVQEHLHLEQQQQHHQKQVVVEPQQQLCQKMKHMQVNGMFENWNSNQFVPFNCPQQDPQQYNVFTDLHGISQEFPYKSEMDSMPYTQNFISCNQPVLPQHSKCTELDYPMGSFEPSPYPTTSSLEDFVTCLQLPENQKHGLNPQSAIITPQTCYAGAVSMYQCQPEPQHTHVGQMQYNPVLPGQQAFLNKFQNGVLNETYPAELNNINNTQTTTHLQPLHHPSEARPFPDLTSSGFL
Bile acid receptor (Homo sapiens), sequence (Q96RI1 whole entry, looked up): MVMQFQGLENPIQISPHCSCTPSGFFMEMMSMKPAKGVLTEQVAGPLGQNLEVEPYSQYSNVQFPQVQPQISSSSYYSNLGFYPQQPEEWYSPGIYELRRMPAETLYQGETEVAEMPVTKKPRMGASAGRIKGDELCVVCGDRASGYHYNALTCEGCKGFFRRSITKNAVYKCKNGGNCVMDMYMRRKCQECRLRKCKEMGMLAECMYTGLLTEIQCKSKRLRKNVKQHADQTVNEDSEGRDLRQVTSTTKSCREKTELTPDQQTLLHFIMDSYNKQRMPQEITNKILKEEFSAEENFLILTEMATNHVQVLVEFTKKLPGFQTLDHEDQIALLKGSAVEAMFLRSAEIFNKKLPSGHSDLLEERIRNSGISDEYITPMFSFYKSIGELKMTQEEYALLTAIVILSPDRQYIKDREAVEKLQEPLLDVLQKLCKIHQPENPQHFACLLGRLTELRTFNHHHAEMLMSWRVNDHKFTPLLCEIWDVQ
Hepatocyte nuclear factor 3-beta (Homo sapiens), sequence (Q9Y261 whole entry, looked up): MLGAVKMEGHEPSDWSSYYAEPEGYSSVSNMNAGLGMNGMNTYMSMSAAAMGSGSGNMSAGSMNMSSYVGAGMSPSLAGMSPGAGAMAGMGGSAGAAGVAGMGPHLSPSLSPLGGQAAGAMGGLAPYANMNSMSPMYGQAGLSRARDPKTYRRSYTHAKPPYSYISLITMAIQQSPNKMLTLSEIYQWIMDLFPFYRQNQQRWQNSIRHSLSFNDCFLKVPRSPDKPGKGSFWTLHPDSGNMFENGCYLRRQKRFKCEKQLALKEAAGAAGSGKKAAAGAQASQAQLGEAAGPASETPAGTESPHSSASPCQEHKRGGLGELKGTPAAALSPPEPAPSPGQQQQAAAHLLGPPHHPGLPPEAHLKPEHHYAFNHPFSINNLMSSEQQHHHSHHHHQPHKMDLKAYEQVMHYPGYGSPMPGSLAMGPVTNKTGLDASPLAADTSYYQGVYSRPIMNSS
Transcription factor E2F1 (Homo sapiens), sequence (Q01094 whole entry, looked up): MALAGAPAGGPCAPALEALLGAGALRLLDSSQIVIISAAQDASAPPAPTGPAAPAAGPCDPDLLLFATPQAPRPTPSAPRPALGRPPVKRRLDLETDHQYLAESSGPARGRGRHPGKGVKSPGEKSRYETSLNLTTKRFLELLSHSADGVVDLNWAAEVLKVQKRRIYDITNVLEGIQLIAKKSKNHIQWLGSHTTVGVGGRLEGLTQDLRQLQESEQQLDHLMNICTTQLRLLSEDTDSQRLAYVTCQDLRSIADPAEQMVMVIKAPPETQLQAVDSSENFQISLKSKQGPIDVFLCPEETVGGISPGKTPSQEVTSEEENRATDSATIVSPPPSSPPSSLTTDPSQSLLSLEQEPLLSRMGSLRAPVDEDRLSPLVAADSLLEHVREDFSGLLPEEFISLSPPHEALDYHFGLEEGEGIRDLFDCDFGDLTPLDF
Retinoic acid receptor alpha (Homo sapiens), sequence (P10276 whole entry, looked up): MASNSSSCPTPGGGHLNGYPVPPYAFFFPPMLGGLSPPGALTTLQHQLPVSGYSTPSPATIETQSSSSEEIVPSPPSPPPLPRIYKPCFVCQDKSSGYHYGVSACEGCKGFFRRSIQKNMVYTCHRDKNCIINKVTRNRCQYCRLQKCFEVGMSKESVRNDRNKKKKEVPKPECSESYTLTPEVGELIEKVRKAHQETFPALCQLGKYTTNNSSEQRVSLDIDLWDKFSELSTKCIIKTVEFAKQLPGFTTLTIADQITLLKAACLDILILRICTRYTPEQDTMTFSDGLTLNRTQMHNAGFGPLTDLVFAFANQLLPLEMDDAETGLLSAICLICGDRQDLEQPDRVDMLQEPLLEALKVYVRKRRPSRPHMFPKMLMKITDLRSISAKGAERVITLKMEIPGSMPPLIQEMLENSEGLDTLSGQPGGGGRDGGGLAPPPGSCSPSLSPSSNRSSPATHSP

O=C1Cc2ccccc2N1c1c(Cl)cccc1Cl
active: [1] 66.4 µM | [5] 100 µM | [12] 6.29 µM | [18] 100 µM
inactive: all other assays above

CCN(CC)CC
inactive: all assays above

Oc1c(Cl)cc(Cl)cc1Sc1cc(Cl)cc(Cl)c1O
active: [5] 1.9 µM
inactive: all other assays above

C=CCOCC(CO)(CO)CO
inactive: all assays above

CC(C)(C)c1ccc(O)c(O)c1
inactive: [1] | [2] | [4] | [6] | [7] | [8] | [9] | [10] | [11] | [13] | [14] | [15] | [16] | [17] | [18] | [19] | [20]
active: [1] 40.8 µM | [2] 20 µM | [10] 48.7 µM [middle of 4 runs] | [18] 45 µM and 59 µM and 37.3 µM

Oc1c(Cl)ccc(Cl)c1Cl
active: [2] 68.3 µM
inactive: all other assays above

CC(C)C=O
inactive: [1] | [2] | [3] | [5] | [6] | [7] | [8] | [9] | [10] | [11] | [13] | [15] | [16] | [17] | [20]
active: [1] 26.8 µM | [3] 61.2 µM
